Source: PubChem BioAssay (National Center for Advancing Translational Sciences (NCATS))
Coupling enz – counter-screen for Giardia aldolase inhibitors: coupling enzyme system; coupling enzyme system counterscreen, AmpLite Red fluorescence; activity change, negative = inhibition, % at 58.2 µM, hits read low; actives 0.67% (n = 290,000); in the data active = activity change below about -30%
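First, compound is pin-transferred into glyceraldehyde-3-phosphate coupling-enzyme reagent at 57.5 uM final and held 10 min at RT. Next, substrate, coupling system and AmpLite Red are added. After 20 min RT, fluorescence (525/598 nm) is read.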
Tau fibril ThT – blocks human tau fibril formation measured by thioflavin T; recombinant tau K18 P301L, heparin-induced fibrillization, ThT fluorescence; Potency, µM (series often up to 57.4 µM), most hits filed as inhibitors; actives 2.1% (n = 270,000); AID 1460; also: nearly all actives have a fitted effect of over 55% in size
Target sequence (P10636 561-689 P618L limits assumed): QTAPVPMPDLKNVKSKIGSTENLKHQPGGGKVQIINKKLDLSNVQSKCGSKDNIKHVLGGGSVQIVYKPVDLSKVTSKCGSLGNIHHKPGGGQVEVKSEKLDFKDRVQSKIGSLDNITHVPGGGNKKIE
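Recombinant human tau K18 fragment […] carrying P301L, 15 uM unlabeled plus 0.24 uM Alexa 594-labeled, was fibrillized with 20 uM heparin in 100 mM sodium acetate pH 7 for 6 hr at 37 C; 30 uM ThT fluorescence read after 1 hr.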
Tau fluor cs – counter-screen for tau fibril formation inhibitors | tau K18 P301L Alexa594 fluorescence, heparin fibrillization | Potency, µM (series often up to 57.7 µM) | actives 0.93% (n = 280,000) | AID 1463; also: nearly all actives have a fitted effect of over 55% in size
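Human tau K18 P301L (15 uM unlabeled, 0.24 uM Alexa 594-labeled) in 100 mM sodium acetate pH 7 with 20 uM heparin, 6 hr at 37 C. ThT 30 uM added, 1 hr ambient; Alexa 594 FP and total fluorescence read at 555/632 nm.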
Tau fibril FP – inhibitors of human tau fibril formation; AID 1468; actives 0.39% (n = 280,000); Potency, µM (series often up to 57.7 µM), hits mostly inhibitors; K18 P301L tau heparin fibrillization, Alexa594 FP, 6 h; P10636; also: nearly all actives have a fitted effect of over 55% in size
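K18 P301L tau (15 uM unlabeled/0.24 uM Alexa 594-labeled, final) + compound + heparin 20 uM final; 100 mM NaOAc pH 7; 6 hr 37 C; ThT 30 uM final added, 1 hr RT; FP ex 555/em 632 nm.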
Sfp PPTase inh – blocks B. subtilis Sfp PPTase activity. Q9F4F7. Biochemical Sfp PPTase activity, qHTS. Potency, µM, most hits filed as inhibitors. actives 3.5% (n = 310,000);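 also: the enzyme is Sfp with the accession as filed and its product quenches rhodamine fluorescence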
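Fluorescence-quenching assay with 15 nM Sfp, 5 uM rhodamine-CoA and 12.5 uM BHQ-2-labelled ybbR peptide in pH 7.6 Hepes/MgCl2 buffer. Enzyme was pre-incubated with compound for 15 min at room temperature. Rate was taken from the 30-min fluorescence change (525/598 nm).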
Each line names hits and unclear results; the compound was inactive in the other large screens; [ ] = dose if it differs, or a comment. In the library only some 5.2% were active in any assay of this set; here they are far more common. Unless noted, calls follow the shape of the dose curve; as a rule, active = well fitted curve in the direction sought with a large enough effect; inconclusive = small, poorly fitted or top-dose-only effect, or another doubt; inactive = no such curve, though single readings can be large; an effect the other way counts as inactive or inconclusive.

COc1ccc(NC(=O)C(C)n2nc(-c3ccc(C)c(C)c3)ccc2=O)cc1OC (stereo not drawn)	Tau fibril ThT inconclusive (no result: Coupling enz, Sfp PPTase inh)
Cc1ccccc1NC(=S)Nc1cccc2cnccc12	Coupling enz -52, Tau fibril ThT inconclusive, Sfp PPTase inh 3.2µM
CCCSc1ncc(Cl)c(C(=O)Nc2sc3c(c2C(=O)NCC)CCCC3)n1	none (no result: Coupling enz, Sfp PPTase inh)
O=C(CCN1C(=O)/C(=C/c2ccc(Cl)cc2)SC1=S)NC1C=CS(=O)(=O)C1 (stereo not drawn)	none (no result: Tau fibril ThT, Tau fluor cs, Tau fibril FP)
CCC(C(=O)Nc1cc(C(F)(F)F)ccc1Cl)n1nc(C)c2sc3ccccc3c2c1=O (stereo not drawn)	Tau fibril ThT inconclusive (no result: Coupling enz, Sfp PPTase inh)
COc1ccc(NC(=O)CSc2c(C(C)C)cnc3c2c(=O)n(C)c(=O)n3C)c(OC)c1	none (no result: Coupling enz, Sfp PPTase inh)
CCOC(=O)c1c(-c2ccc(C)c(C)c2)csc1NC(=O)C1CC=CCC1C(=O)O (stereo not drawn)	Tau fibril ThT inconclusive
Cc1c(Cl)cccc1NC(=O)C(C)n1nc(C)c2c(C)n(-c3ccccc3)nc2c1=O (stereo not drawn)	none (no result: Coupling enz, Sfp PPTase inh)
Cn1nc(C(=O)N2CCN(c3ccc(F)cc3)CC2)c2c1-c1ccccc1SC2	Tau fluor cs 7.08µM[quencher] (no result: Coupling enz, Sfp PPTase inh)
COc1ccc(CCNc2nc(-c3ccncc3)cs2)cc1OC	Sfp PPTase inh inconclusive (no result: Tau fibril ThT)
O=C(O)COc1ccc(/C=C/c2nc(-c3ccccc3O)n[nH]2)cc1	none (no result: Tau fibril ThT, Tau fluor cs, Tau fibril FP)
COc1ccc(Br)c2c1-c1nc(NC(=O)c3ccccc3SC)sc1C2	Tau fibril ThT inconclusive, Tau fluor cs inconclusive (no result: Coupling enz, Sfp PPTase inh)
COc1cc(CNn2c(C)n[nH]c2=S)cc(Cl)c1OCC(=O)NC(C)(C)C	none (no result: Tau fibril ThT, Tau fluor cs, Tau fibril FP)
COc1ccccc1CCNC(=O)C(=O)NCC(c1ccco1)S(=O)(=O)c1ccc(F)cc1 (stereo not drawn)	none (no result: Coupling enz, Sfp PPTase inh)
O=C1NC(=S)/C(=C\c2ccc(-c3ccccc3Cl)o2)S1	Tau fibril ThT 7.9µM, Tau fluor cs inconclusive, Tau fibril FP inconclusive, Sfp PPTase inh 50µM
N#CC1=C(N)SC(N)=C(C#N)C1C1C=CCCC1 (stereo not drawn)	Sfp PPTase inh 40µM
CN(C)c1ccc(CNC(=O)Cc2ccc(NC(=O)N3CCCCc4ccccc43)cc2)cc1	none (no result: Coupling enz, Sfp PPTase inh)
O=c1[nH]c2ccc(Cl)cc2c(O)c1Cc1ccccc1	Tau fibril ThT inconclusive, Tau fluor cs inconclusive, Sfp PPTase inh 50.1µM
Cc1nc(NC(=O)CCc2ccccc2)sc1C	Sfp PPTase inh 39.8µM (no result: Tau fibril ThT, Tau fluor cs, Tau fibril FP)
CCN(CC)S(=O)(=O)c1ccc(N/N=C(\C)c2ccc3c(c2)OCO3)c([N+](=O)[O-])c1	none
CC(=O)c1c(C)n(-c2cccc(Cl)c2)c2ccc(OC(=O)c3ccccc3)cc12	none (no result: Coupling enz, Sfp PPTase inh)
CC(=O)Nc1sc2c(c1C(N)=O)CCC2	none
CCOc1ccc(N(C(=O)c2ccc(Cl)cc2)S(=O)(=O)c2ccc3c(c2)n(C)c(=O)n3C)cc1	none (no result: Coupling enz, Sfp PPTase inh)
CN(C)c1ccc(-c2ccc3ncnc(-n4ccnc4)c3c2)cc1	none (no result: Tau fibril ThT, Tau fluor cs, Tau fibril FP)
CCN(CC)CCCNC(=O)c1nn(C)c2c1CSc1ccccc1-2	Tau fibril ThT inconclusive, Tau fluor cs 25.1µM[quencher], Tau fibril FP inconclusive (no result: Coupling enz, Sfp PPTase inh)
CC1(C)Cc2[nH]c(=S)c(C#N)cc2CO1	Sfp PPTase inh 10µM
COc1ccc(C2/C(=C(\O)c3ccc4c(c3)OCCO4)C(=O)C(=O)N2Cc2ccco2)c(OC)c1 (stereo not drawn)	none
Cc1ccc2cccc(OCC(=O)NCc3ccco3)c2n1	Sfp PPTase inh 28µM
O=C(COc1ccc(Br)cc1Cl)NC(=S)Nc1ccccn1	Sfp PPTase inh 56µM (no result: Tau fibril ThT, Tau fluor cs, Tau fibril FP)
CCCCS(=O)(=O)c1sc2nc(C)cc(C)c2c1N	none
CCN1c2ccccc2-c2nc(SCC(=O)Nc3cccc(C)c3C)ncc2S1(=O)=O	none (no result: Coupling enz, Sfp PPTase inh)
O=c1c2ccccc2nc(/C=C/c2ccccc2)n1CCCO	none (no result: Tau fibril ThT, Tau fluor cs, Tau fibril FP)
CS(=O)(=O)N1CCN(Cc2ccc(C(F)(F)F)cc2)CC1	Sfp PPTase inh 56.2µM
Cc1nn2c3c(cnc2c1-c1ccc(Cl)cc1)C(=O)CC(c1ccc(C(C)C)cc1)C3 (stereo not drawn)	none (no result: Coupling enz, Sfp PPTase inh)
CC(=O)Nc1ccc(S(=O)(=O)N2CCC(c3nnc(-c4ccc(C)cc4)o3)CC2)cc1	Tau fluor cs inconclusive, Sfp PPTase inh 50.1µM
CC(=O)NC1Sc2ccccc2N=C1c1ccccc1 (stereo not drawn)	Tau fibril ThT inconclusive, Sfp PPTase inh 16µM
CCOC(=O)N1CCC(=NNc2ccc(S(=O)(=O)N3CCOCC3)cc2[N+](=O)[O-])CC1	Tau fibril ThT inconclusive, Tau fibril FP inconclusive
c1ccc(CNc2ncncc2-c2ccoc2)cc1	none (no result: Tau fibril ThT, Tau fluor cs, Tau fibril FP)
Cc1cc(Cl)c(OCCOCCN2CCCCC2)c(Br)c1	Sfp PPTase inh 63.1µM
CCOc1cc(CNc2ccc3[nH]c(=O)[nH]c3c2)ccc1OCC(=O)NC(C)(C)C	Coupling enz -33, Tau fibril ThT 13µM, Tau fluor cs inconclusive, Tau fibril FP inconclusive, Sfp PPTase inh inconclusive
CCC(=O)NC[C@H](Cc1ccc(OCCc2nc(-c3ccccc3)oc2C)cc1)N/C(C)=C\C(=O)c1ccc(C(F)(F)F)cc1	none (no result: Tau fibril ThT, Tau fluor cs, Tau fibril FP)
CC1CCc2c(sc3nnn(Cc4cccc(C(=O)OC(C)C)c4)c(=O)c23)C1 (stereo not drawn)	none (no result: Coupling enz, Sfp PPTase inh)
O=C(O)c1cccc(-n2cccc2/C=C2/NC(=O)N(c3ccc(Cl)cc3)C2=O)c1	Sfp PPTase inh 14µM
CC1CCN(C2=C(NS(=O)(=O)c3ccc(Cl)cc3)C(=O)c3ccccc3C2=O)CC1	Coupling enz -33.8, Tau fibril ThT inconclusive, Tau fluor cs inconclusive
Cc1ccc2nc(N/N=C/c3ccco3)cc(C)c2c1	Tau fibril ThT 18µM, Tau fluor cs inconclusive
O=C(COC(=O)C1(c2ccc(F)cc2)CCCC1)NCc1ccco1	Sfp PPTase inh 56µM
O=C(NCCc1csc(-c2ccc(C(F)(F)F)cc2)n1)c1ccc(F)c(F)c1	Tau fluor cs inconclusive, Tau fibril FP inconclusive (no result: Coupling enz, Sfp PPTase inh)
COc1ccc(-c2oc(NC(=O)CCl)c(C#N)c2-c2ccc(OC)cc2)cc1	Tau fibril ThT 25µM, Tau fluor cs 16µM[quencher]
